Records with an inconclusive call do not appear. A number with no mark means an inactive call. Calls of active or inactive are those of the source. Calls follow the shape of the dose curve; as a rule, active = well fitted cell-killing curve with a large enough effect; inconclusive = small, poorly fitted or top-dose-only effect; inactive = flat fitted curve, though single readings scatter.
Assay: qHTS of pediatric cancer cell lines to identify multiple opportunities for drug repurposing: Primary screen for DAOY cells (AID 1347090); also: nearly all actives have a fitted effect of over 55% in size
Settings: DAOY medulloblastoma viability, CellTiter-Glo luminescence, 48 h; series mostly up to 46 µM; activity change, negative = cytotoxic: at the top concentration
Description: Drug repurposing or repositioning has been offered as a strategy for drug development in oncology programs. This approach has special potential for childhood cancers and other rare or orphan diseases, where the expected return on new drug development has been a disincentive to pharmaceuticals.
In this project we exploit the poly-pharmacology of drugs to discover new indications via phenotypic screening of a panel of 19 well-characterized cell lines derived from solid tumors seen in children and adolescents. The goal is to identify approved drugs with previously unrecognized anticancer properties that has the potential to reveal new mechanisms and biological processes involved in carcinogenesis or drug resistance. We employed a titration-based paradigm (quantitative high-throughput screening or qHTS), where all compounds were tested at multiple concentrations for their effect on cell viability. Concentration-response curves (CRCs) were derived directly from the primary screen, and both potency and efficacy values were used to identify compounds with robust bioactivity profiles. We screened the NIH Chemical Genomics Center (NCGC) Pharmaceutical Collection (NPC) and Mechanism Interrogation Plate (MIPE) small molecule collections of approved and investigational compounds against these cell lines; and measured metabolically active cells after 48 hours of compound treatment as a proxy for cell viability.
Assay Submitter: Nathalia J. Martinez, National Center for Advancing Translational Sciences, National Institutes of Health, Rockville, MD, USA; email: natalia.martinez@nih.gov
[1] Shen, M et al. Quantitative high-throughput phenotypic screening of pediatric cancer cell lines identifies multiple opportunities for drug repurposing. Oncotarget 2017 Dec 19;9(4):4758-4772. PMID 29435139.
The cells were obtained from University of North Carolina (UNC), Pediatric Preclinical Testing Program (PPT), and Coriell Institute (CI).
qHTS cell viability assay:
Cells were assayed in growth media at a density of 500-1,000 cells/well. Five microliters of cells were dispensed into 1,536-well, white, solid-bottom, TC-treated plates (Greiner Bio One) using a multidrop dispenser and incubated at 37 degrees C, 5% CO2, under a humidified atmosphere for 5 hours. Twenty-three nanoliters of compounds and controls (neutral control DMSO or positive control bortezomib at final concentration of 2.3 µM) were subsequently transferred by Kalypsys pintool. For primary screens, the MIPE collection was tested at 11-point dilutions (final concentrations range from 0.78 nM to 46 µM) and the NPC collection at 8-point dilutions (final concentrations range from 0.59 nM to 46 µM). Compounds tested in follow-up screens were assayed at 11-point dilutions. Cells were incubated for 48 hours, followed by addition of 3 uL of CellTiter-Glo (Promega). After a 15 min incubation at room temperature, samples were analyzed for luminescence intensity using a ViewLux High-throughput CCD imager equipped with clear filters.
Potency is read from the fitted curve at half-maximal effect.

Point of comparison: `CC(C)OP(=O)(CP(=O)(OC(C)C)OC(C)C)OC(C)C`, “activity change, negative = cytotoxic” value 3.28%. Against it:
- CC(C)(C)NCC(O)COc1ccccc1OCC1CCCO1 (stereo not given) — higher, 6.2%
- N=C(N)c1ccc(OCCCOc2ccc(C(=N)N)cc2)cc1 — lower, 1.66%
- CC(C)(C)c1cc(C=O)cc(C(C)(C)C)c1O — higher, 7.28%
- CN1C(CSCC(F)(F)F)Nc2cc(Cl)c(S(N)(=O)=O)cc2S1(=O)=O (stereo not given) — higher, 7.99%
- COc1ccc2c(c1)c(CC(=O)OC/C=C(\C)CC/C=C(\C)CCC=C(C)C)c(C)n2C(=O)c1ccc(Cl)cc1 — lower, -4%
- CN(C)CCCOC1(Cc2ccccc2)CCCCCC1 — higher, 4.51%
- CC(=O)OCC[N+](C)(C)C — lower, 0.457%
- NC(=O)COCCN1CCN(C(c2ccccc2)c2ccc(Cl)cc2)CC1 (stereo not given) — lower, -1.66%
- O=C(O)CNC(=O)CNC(=O)CNC(=O)CSC(=O)c1ccccc1 — lower, -1.18%
- O=C(O)c1cn(C2CC2)c2cc(Cl)c(F)cc2c1=O — higher, 3.62%
- CCOC(=O)C(=O)c1csc(NC=O)n1 — higher, 3.68%
- NS(=O)(=O)c1cc(C(=O)NN2C[C@H]3[C@H]4CCC(C4)[C@H]3C2)ccc1Cl — lower, 2.47%
- CCN(CC)C(=O)C1CN2CCc3cc(OC)c(OC)cc3C2CC1OC(C)=O (stereo not given) — lower, 0.636%
- CN1CCC(Nc2ncc3ncnc(Nc4ccc(F)c(Cl)c4)c3n2)CC1 — lower, -2.9%
- C1N2CN3CN1CN(C2)C3 — lower, 3.01%
- Cc1cc(O)c2c(O)c3c(O)cccc3cc2c1 — higher, 8.14%
- CC1(C)O[C@@H]2C[C@H]3[C@@H]4CCC5=CC(=O)C=C[C@]5(C)[C@@]4(F)[C@@H](O)C[C@]3(C)[C@]2(C(=O)CO)O1 — higher, 6.38%
- CCCCCOc1ccc(C2SC(=O)NC2=O)cc1OCC (stereo not given) — lower, -18.8%
- CC(C)CCCC(C)NCCC(C)C (stereo not given) — lower, -10.7%
- Cc1ccc(-c2ccccc2C#N)cc1 — higher, 12.9%
- O=C(OCC(COC(=O)c1cccnc1)(COC(=O)c1cccnc1)COC(=O)c1cccnc1)c1cccnc1 — lower, -8.17%
- COC(=O)c1cc(S(N)(=O)=O)ccc1OC — lower, 1.66%
- COc1cc(C=O)ccc1O — higher, 11.4%
- Cn1c(=O)c2c(ncn2CC(=O)O)n(C)c1=O — higher, 7.68%
- CCCN(CCC)C(=O)C(CCC(=O)OCCCN1CCN(CCOC(=O)Cc2c(C)n(C(=O)c3ccc(Cl)cc3)c3ccc(OC)cc23)CC1)NC(=O)c1ccccc1 (stereo not given) — lower, -8.38%
- Cc1onc(-c2ccccc2)c1C(=O)Cl — higher, 11.4%
- O=C(O)c1[nH]n(-c2ccc(S(=O)(=O)O)cc2)c(=O)c1N=Nc1ccc(S(=O)(=O)O)cc1 — lower, -0.264%
- CC[N+](CC)(CC)CCOC(=O)C(C1CCCC1)C1CCCC1 — lower, 0.987%
- O=C(CCCCC(=O)Nc1c(I)cc(I)c(C(=O)O)c1I)Nc1c(I)cc(I)c(C(=O)O)c1I — higher, 14.3%
- COc1cc(C(=O)OC(COCCC(C)C)CN2CCOCC2)cc(OC)c1OC (stereo not given) — higher, 3.31%
- CSc1ccc(/C=C2/C(C)=C(CC(=O)O)c3cc(F)ccc32)cc1 — higher, 5.77%
- CC(C)C(=O)Nc1cccc(C(F)(F)F)c1 — higher, 10.8%
- CCOC(=O)c1cc(=O)c2c(OCC(COc3cccc4oc(C(=O)OCC)cc(=O)c34)OC(=O)[C@@H](N)CCCCN)cccc2o1 — higher, 10.4%
- COc1cc(S(N)(=O)=O)cc(C(=O)O)c1OC — higher, 7.29%
- O=C1CC2(CCCC2)CC(=O)N1CCNCC1COc2ccccc2O1 (stereo not given) — lower, 2.33%

With `Nc1c2ccccc2nc2ccccc12` the Potency was 21.1 µM (active).
For `O=C(Nc1ccc(Cl)cc1)Nc1ccc(Cl)c(C(F)(F)F)c1`, the Potency was 13.3 µM (active).

Point of comparison: `CCCCC(CC)COC(=O)c1ccccc1C(=O)O` (stereo not given), “activity change, negative = cytotoxic” value 10.9% [at 92.7 µM]. Against it:
- O=C(Oc1ccccc1)c1cccc(C(=O)Oc2ccccc2)c1 — higher, 11.7% [at 92.7 µM]

— PubChem BioAssay (NCATS)
